{"source": "PubChem BioAssay (EPA / NIEHS)", "note": "“And” between values parts separate entries of the source, which are not always exact repeats. Identical values can stand only once. Records with an inconclusive call do not appear. The source made the active and inactive calls. The calls were made as follows: active = hit-call score of the fitted dose curve at least 0.9, where 1 is the maximum; inconclusive = response in the unintended direction; inactive = score below 0.9."}
{"molecular_target": "Cellular tumor antigen p53 (Homo sapiens) (UniProt P04637)", "sequence (P04637 whole entry, looked up)": "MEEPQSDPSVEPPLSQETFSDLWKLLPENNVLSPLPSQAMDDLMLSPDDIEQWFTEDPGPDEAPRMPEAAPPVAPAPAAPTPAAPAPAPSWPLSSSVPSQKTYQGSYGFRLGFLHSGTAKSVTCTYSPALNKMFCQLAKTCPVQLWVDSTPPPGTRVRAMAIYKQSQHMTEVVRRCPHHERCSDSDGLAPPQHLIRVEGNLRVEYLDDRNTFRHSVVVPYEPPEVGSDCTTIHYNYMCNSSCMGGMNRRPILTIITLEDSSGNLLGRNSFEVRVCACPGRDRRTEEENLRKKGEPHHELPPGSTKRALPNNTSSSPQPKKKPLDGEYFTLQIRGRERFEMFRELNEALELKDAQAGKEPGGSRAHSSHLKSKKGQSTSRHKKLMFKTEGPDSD", "assay": "TOX21_p53_BLA_p3_ratio: Tox21 HCT-116 p53 Agonism Beta-lactamase Assay, Ratio, Phase 3 (AID 2283596)", "how_it_was_run": "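HCT116 p53-bla cells (4000/well) given compound in DMSO (217-fold dilution) after 5 h, incubated 16 h at 37C. CCF4-AM substrate 2 h at room temperature; 460/530 nm emission ratio, gain fitted against DMSO.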"}
{"molecule": "CCNc1nc(NCC)nc(SC)n1", "outcome": "inactive"}
{"molecule": "CC(C)[C@@H](Nc1ccc(C(F)(F)F)cc1Cl)C(=O)OC(C#N)c1cccc(Oc2ccccc2)c1", "note": "(some centres undefined)", "outcome": "inactive"}
{"molecule": "CC(C)CC(C)(c1ccc(O)cc1)c1ccc(O)cc1", "AC50": "45.2 µM (active) and 86.9 µM (active)"}
{"molecule": "N#CS", "outcome": "inactive"}
{"molecule": "CCN(CC)C(=O)C(Cl)=C(C)OP(=O)(OC)OC", "outcome": "inactive"}
{"molecule": "C=CCCl", "outcome": "inactive"}
{"molecule": "O=C(CBr)c1ccc(O)cc1", "outcome": "inactive"}
{"molecule": "Oc1ccc(Cc2ccc(O)cc2)cc1", "outcome": "inactive"}
{"molecule": "O=S1OC[C@@H]2[C@H](CO1)[C@]1(Cl)C(Cl)=C(Cl)[C@@]2(Cl)C1(Cl)Cl", "note": "(some centres undefined)", "outcome": "inactive"}
{"molecule": "Nc1cccnc1", "outcome": "inactive"}
{"molecule": "CCOC(=O)OC1=C(c2cc(C)ccc2C)C(=O)NC12CCC(OC)CC2", "note": "(centres undefined)", "AC50": "52.6 µM (active)"}
{"molecule": "CS(=O)(=O)c1ccc(C(=O)C2C(=O)CCCC2=O)c(Cl)c1COCC(F)(F)F", "outcome": "inactive"}
{"molecule": "N#CCC#N", "outcome": "inactive"}
{"molecule": "O=C(O)CC(O)(CC(=O)O)C(=O)O", "outcome": "inactive"}
{"molecule": "O=NN1CCOCC1", "outcome": "inactive"}
{"molecule": "CCCCCCCCBr", "outcome": "inactive"}
{"molecule": "CCOc1cc(C=O)ccc1O", "outcome": "inactive"}
{"molecule": "C#C[C@]1(O)CC[C@H]2[C@@H]3CCC4=CC(=O)CC[C@]4(C)[C@H]3CC[C@@]21C", "outcome": "inactive"}
{"molecule": "C=CC(=O)OCC(COC(=O)C=C)(COC(=O)C=C)COC(=O)C=C", "outcome": "inactive"}
{"molecule": "CCOP(=S)(OCC)O/N=C(\\C#N)c1ccccc1", "outcome": "inactive"}
{"molecule": "C=C(C)[C@@H]1CC=C(C=O)CC1", "outcome": "inactive"}
{"molecule": "C=CCc1ccccc1O", "outcome": "inactive"}
{"molecule": "O=CCCl", "outcome": "inactive"}
{"molecule": "Cc1cc(C(F)(C(F)(F)F)C(F)(F)F)ccc1NC(=O)c1cccc(I)c1C(=O)NC(C)(C)CS(C)(=O)=O", "outcome": "inactive"}
